The sample as a whole holds a higher share of hits than the screen did.
RBX1-CUL1 inh: inhibitors of human ROC1-CUL1 ubiquitin ligase activity. P62877+Q13616. in vitro K48 di-Ub FRET, acceptor:donor ratio, 45 min. inhibition, % at 10 µM. hit rate 0.6% among 140,000. AID 1347404; in the data active means inhibition above about 25%
Numbers without * were called inactive.

SMILES	RBX1-CUL1 inh
OC1c2ccccc2CSc2sccc21 (stereo unspecified)	49*
Cc1sc2nc(SCC(=O)c3ccc(O)c(O)c3)[nH]c(=O)c2c1C	67*
Fc1ccc(-c2nnc3c(Cl)nc4ccccc4n23)cc1	11
Cc1cc(NC(=O)C(C)Oc2ccc(Br)cc2Br)no1 (stereo unspecified)	6
CCOc1ccc(NC(=O)c2cc3c(=O)n4ccccc4nc3n(CCOC)c2=N)cc1	2
Cc1ccc2cc(C3=C/C(=C/c4ccc(N5CCOCC5)o4)C(=O)O3)ccc2c1	96*
CC(=O)Oc1c(Cl)c(=O)n(C)c2ccccc12	60*
COc1ccc(CN(Cc2cc3c(OC)ccc(OC)c3nc2N(C)C)C(=O)CCn2nc(C)cc2C)cc1	0
C(=N\n1c(SCc2ccccc2)nnc1-c1cccnc1)/c1ccco1	3
O=C1NN(c2cccc(Br)c2)C(=O)/C1=C\c1cccc(OC(=O)c2cccs2)c1	87*
O=C1c2ccccc2C(=O)c2c(OS(=O)(=O)c3ccc(F)cc3)cccc21	-1
COc1ccc(OC)c(/C=C2/C(=O)c3ccccc3OC2c2cc(OC)ccc2OC)c1 (stereo unspecified)	1
O=C(O)CSc1ccc(Cl)cc1	1
O=C1NC(=S)NC(=O)C1=Cc1cc(Br)c(Sc2ccc(Cl)cc2)o1	10
Nc1ncc(-c2cccc(-c3ccn[nH]3)c2)cn1	3
COc1cc(/C=C2/C(=O)NN(c3ccc(I)cc3)C2=O)cc(Br)c1OC(C)=O	3
C[n+]1c2ccccc2n2nc3c(cc21)c1cccnc1c1ncccc31	-4
O=C1NN(c2ccccc2)C(=O)/C1=C/c1c2ccccc2cc2ccccc12	10
CCS(=O)(=O)N1CCc2[nH]nc(CC3CCCCC3)c2C1	-10
N#CC1C(=N)OC2=C(C(=O)CCC2)C1c1ccccc1OCc1ccccc1 (stereo unspecified)	-5
O=C(O)c1cccc(N2C(=O)/C(=C/c3ccc4c(c3)OCO4)SC2=S)c1	-2
COc1cc(/C=C2/C(=N)N3N=C(c4ccco4)SC3=NC2=O)cc(OC)c1OC	18
CCOc1cc(/C=C2\C(=O)NN(c3ccccc3)C2=O)cc(Br)c1OCc1ccc(Cl)c(Cl)c1	12
O=C1NN(c2ccc(I)cc2)C(=O)/C1=C\c1cccs1	4
O=C(NC[C@H]1C[C@H]2C=C[C@H]1C21CC1)c1coc(COc2cccc3cccnc23)n1	-4
SMILES	RBX1-CUL1 inh
Cc1nc(NC(=O)NCCc2scnc2C)n[nH]1	5
CCOC(=O)C1C(CN2CCN(c3ccc(C)cc3C)CC2)=NC(=O)NC1c1ccc(OC)cc1 (stereo unspecified)	2
COc1cc(C=C2C(=O)c3ccccc3C2=O)ccc1Oc1ccc([N+](=O)[O-])cn1	-1
C=CCN(C(=S)Nc1ccc(C)cc1)C1CC(=O)N(c2ccc(OCCCC)cc2)C1=O (stereo unspecified)	-4
CC1(Nc2ccccc2)C(=O)c2ccccc2C1=O	2
CCN(CC)c1ccc(NC(=O)C2CC2)cc1	1
O=C1NN(c2ccc(Br)cc2)C(=O)/C1=C\c1ccc(O)cc1	2
CC1=C(C#N)c2nc(N)c(C#N)c(C)c2/C1=C\c1cccc(F)c1	-4
O=C1OC(c2ccccc2)=N/C1=C/c1cccc(OC(=O)c2cccs2)c1	-2
O=C1C2CCCCC2C(=O)N1c1ccc(Oc2ccc3ccccc3c2)cc1 (stereo unspecified)	10
O=C(COC(=O)c1ccc(C(O)c2ccccc2)cc1)c1ccccc1 (stereo unspecified)	32*
COc1cc(C)ccc1C1=C/C(=C\c2ccc(OCc3ccccc3)cc2)C(=O)O1	5
COc1ccc(OC)c(C2c3c(n[nH]c3C(C)(C)C)OC(=N)C2C#N)c1 (stereo unspecified)	0
Cc1c(C(=O)Nc2ccccc2)nnn1-c1ccccc1	1
COc1cc(C(c2c(C)[nH][nH]c2=O)c2c(C)[nH][nH]c2=O)ccc1OC(=O)c1ccccc1F	-19
CCC(Oc1cc(Cl)ccc1Cl)C(=O)NNC(=O)/C=C/C(=O)O (stereo unspecified)	-8
O=C(CCc1nnc(Cc2ccc3c(c2)OCO3)o1)N1CCc2c(Cl)cccc2C1	-4
CCCn1ncc(-c2ccnc(N3CCCC(Cn4ccnc4C)C3)n2)c1C (stereo unspecified)	10
CCOC(=O)Cn1cc(/C=C2\C(=O)NC(=O)N(Cc3ccccc3)C2=O)c2ccccc21	1
O=C(Oc1ccc(S(=O)(=O)O)cc1C(=O)O)c1ccc(=O)oc1	5
O=C1N(c2ccccc2)N=C(c2ccccc2)C1(Br)Br	60*
O=C(c1ccccc1)c1ccccc1Nc1nc(Cl)nc(Cl)n1	4
CCOC(=O)c1c2c(n(C)c1CNC(C)C)C(=O)C(=O)c1ccc(Br)cc1-2	98*
N=C1S/C(=C\c2ccc(-c3ccccc3C(=O)O)o2)C(=O)N1c1ccc(Cl)cc1Cl	100*
N=C1/C(=C/c2cccc(OC(=O)c3cccs3)c2)C(=O)N=C2SC(c3cccs3)=NN12	95*
SMILES	RBX1-CUL1 inh
CCOc1cc(C2C(C(=O)c3cc4ccccc4o3)C(=O)C(=O)N2c2nnc(SCc3ccccc3Cl)s2)ccc1O (stereo unspecified)	33*
CCOC(=O)c1cccc(NC(=O)Cc2cccs2)c1	4
CCc1cccc2c(/C=C3\C(=O)NC(=S)N(Cc4ccco4)C3=O)cn(CC(N)=O)c12	74*
Cn1c(C2CCCO2)nc2cc(NC(=O)CC3CCCC3)cc(C(=O)NC3Cc4ccccc4C3)c21 (stereo unspecified)	2
COc1cc(/C=C2\SC(=Nc3ccccc3Cl)NC2=O)ccc1OCC(=O)O	5
CC(=O)Nc1ccccc1C(=O)OCc1ccc(Cl)c(Cl)c1	-7
COC(=O)c1c(C)sc(-c2c(-c3ccc(OC)c(F)c3)[nH]c3c2c(=O)n(C)c(=O)n3C)c1O	3
O=S(=O)(Nc1cccc2ccccc12)c1ccc2c(c1)[C@H]1C=CC[C@H]1[C@@H](c1cccc(Cl)c1)N2	1
OC(CN1CCN(CC(O)Cn2c3cc(Cl)ccc3c3ccc(Cl)cc32)CC1)Cn1c2ccccc2c2ccccc21 (stereo unspecified)	0
COc1cccc(/C=C2/C(=O)NN(c3ccc(C)cc3)C2=O)c1	-2
CNC(=O)C1CCN(Cc2cccc(Cl)c2)CC1	3
COc1cc(/C=C2/SC(=O)N(Cc3ccc(F)cc3)C2=O)cc(I)c1OCC(=O)O	98*
O=C1NC(=S)N(c2ccccc2)C(=O)/C1=C/c1cccn1-c1ccc(Br)cc1	5
O=C(c1ccc(Cl)s1)N1CCN(Cc2ccc(F)cc2)CC1	9
Clc1ccccc1C1NCCS1 (stereo unspecified)	31*
O=C1/C(=C/c2ccc(O)c(O)c2)Oc2ccccc21	97*
Cn1c(NC(=O)C(F)F)nc2ccccc21	-1
COc1cc(/C=C2\C(=O)NN(c3ccccc3)C2=O)cc(Cl)c1OCCOc1ccc(Cl)c(C)c1	12
CCOc1ccc(S(=O)(=O)Nc2ccc(S(=O)(=O)Nc3cccc4ccccc34)cc2)cc1	3
COc1cc(/C=C2\SC(=S)N(c3cccc(C(F)(F)F)c3)C2=O)ccc1OCC(=O)O	-2
CCOC(=O)N1C2C=C(C)C(C3C(C)C(=O)N31)N(C(=O)c1ccccc1)O2 (stereo unspecified)	1
O=c1c2cnc3ncnn3c2ccn1Nc1nc2ccccc2s1	-12
O=C(COc1ccc(Cl)cc1-c1cnoc1)N/N=C/c1coc2ccccc2c1=O	-4
CC1CC(N)=NN1c1ccccc1 (stereo unspecified)	-4
O=C1NN(c2ccc(F)c(Cl)c2)C(=O)/C1=C/c1ccc(-c2ccc(Cl)cc2)o1	-7
CS(=O)(=O)Nc1ccc(S(=O)(=O)NC2CCCC2)cc1	-7

Assay outcomes from PubChem BioAssay.
